# Data reported in PubChem BioAssay (Tox21).
# “And” between values parts separate entries of the source, which are not always exact repeats. Equal entries are not always repeated. Inconclusive results are not listed. Where a call stands in place of a potency, no number is given. The source made the active and inactive calls. Unless noted, calls follow the shape of the dose curve; as a rule, active = well fitted curve in the direction sought with a large enough effect in the repeat runs; inconclusive = weak or mixed curves; inactive = no such curve, though single readings can be large; an effect the other way counts as inactive or inconclusive.
# What was measured:
# [1] = qHTS assay to identify small molecule antagonists of the estrogen related receptor (ERR) signaling pathway from Tox21 library - cell viability counter screen (AID 1224834); also: nearly all actives have a fitted effect of over 30% in size; also: potency is read from the fitted curve at half-maximal effect
# In short: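 Fluorescence from CellTiter-Fluor gives the viability read-out, taken 30 min after reagent addition. Before that, ERR cells seeded 6 h earlier were incubated with compounds for 17.5 h at 37 C.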
# [2] = qHTS assay to identify small molecule antagonists of the retinoic acid receptor (RAR) signaling pathway (AID 1159552; also: nearly all actives have a fitted effect of over 50% in size; also: potency is read from the fitted curve at half-maximal effect)
# In short: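 Cells of the C3RL4 line were seeded, incubated overnight, then dosed with compounds in DMSO followed immediately by retinol (1 uM final). Six hours later luciferase detection reagent went in; signal was measured after 30 min at RT.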
# [3] = qHTS assay to identify small molecule agonists of the retinoic acid receptor (RAR) signaling pathway (AID 1159553)
# In short: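 Luminescence from a RARE-driven luciferase reporter in C3RL4 cells served as the read-out, measured after 30 min with detection reagent at room temperature. Compounds in DMSO were applied for 6 hr at 37 C following overnight seeding.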
# [4] = qHTS assay to identify small molecule antagonists of the estrogen related receptor (ERR) signaling pathway - cell viability counter screen (AID 1224818);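 also: series mostly up to about 46 µM; viability measured after 17.5 h of compound exposure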
# In short: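 Multiplexed counter screen to separate cytotoxic compounds from true ERR modulators. ERR cells received DMSO-dissolved compounds after a 6 h pre-incubation, were exposed 17.5 h at 37 C, then assayed with CellTiter-Fluor fluorescence.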
# [5] = qHTS assay to identify small molecule antagonists of the estrogen related receptor (ERR) signaling pathway (AID 1224819;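 also: luminescence from an ERR-driven luciferase reporter measured with One-Glo reagent; series mostly up to about 46 µM; nearly all actives have a fitted effect of over 50% in size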)
# In short: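 Seed ERR cells 2,000/well; rest 6 h at 37 C/5% CO2; pin compounds in DMSO; incubate 18 h at 37 C; add One-Glo; wait 30 min at room temperature; measure luminescence.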
# [6] = qHTS assay to identify small molecule agonists of the estrogen related receptor (ERR) signaling pathway (AID 1224820)
# In short: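 ERR reporter cell line (from NTP), 2,000 cells/well, incubated 6 h before compound addition, then 18 h at 37 C. Luminescence measured 30 min after One-Glo reagent at room temperature.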
# [7] = test system: estrogen-related receptor alpha (ERRalpha) with PGC-1alpha coactivator, human; experiment: qHTS assay to identify small molecule antagonists of the estrogen related receptor signaling pathway with the pleiotropic PPARgamma coactivator (PGC) (AID 1224821; calls by dose curve;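 also: series mostly up to about 46 µM; lower luminescence signal means antagonism of PGC/ERR signalling; nearly all actives have a fitted effect of over 50% in size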)
# In short: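 PGC/ERR reporter cell line, plated 6 h before compound addition, then exposed 18 h at 37 °C. Luciferase activity read by luminescence 30 min after One-Glo addition; decrease indicates antagonism.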
# [8] = qHTS assay to identify small molecule agonists of the estrogen related receptor signaling pathway with the pleiotropic PPARgamma coactivator (PGC) (AID 1224823)
# In short: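 PGC/ERR reporter cells seeded 6 h, then exposed to compounds (23 nL in DMSO) for 18 h at 37 C. One-Glo luciferase luminescence read after 30 min at room temperature.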
structure (smiles),measurement,setting,value
CCCCN(CCCC)C(=S)[S-].CCCCN(CCCC)C(=S)[S-].[Zn+2],Potency,[1],15.3 µM (active)
C[C@@H]1CC[C@@]2(OC1)O[C@H]1[C@@H](O)[C@H]3[C@@H]4CC[C@H]5C[C@@H](O[C@@H]6O[C@H](CO)[C@H](O[C@@H]7O[C@H](CO)[C@@H](O)[C@H](O[C@@H]8OC[C@@H](O)[C@H](O)[C@H]8O)[C@H]7O[C@@H]7O[C@H](CO)[C@@H](O)[C@H](O[C@@H]8O[C@H](CO)[C@@H](O)[C@H](O)[C@H]8O)[C@H]7O)[C@H](O)[C@H]6O)[C@H](O)C[C@]5(C)[C@H]4CC[C@]3(C)[C@H]1[C@@H]2C,Potency,[2],20.5 µM (active)
same,Potency,[1],20.5 µM (active)
[CH3][Hg][Cl],Potency,[2],inactive
same,Potency,[1],60.9 µM (active)
Cc1cc(C(C)(C)c2cc(C)c(O)c(C)c2)cc(C)c1O,Potency,[2],52.7 µM (active)
same,Potency,[1],41.8 µM (active)
O=C(O)c1cc[c]([Hg][Cl])cc1,Potency,[1],13.7 µM (active)
CCCCCCCCCCCCCC[P+](CCCCCC)(CCCCCC)CCCCCC (tested in a mixture with another compound),Potency,[1],24.3 µM (active)
N#C/C=C/c1ccccc1,Potency,[2],inactive
same,Potency,[1],inactive
O=C(CCCN1CCC2(CC1)C(=O)NCN2c1ccccc1)c1ccc(F)cc1,Potency,[3],inactive
same,outcome,[4],inactive
same,Potency,[5],inactive
same,outcome,[6],inactive
same,Potency,[7],inactive
same,outcome,[8],inactive
same,Potency,[1],inactive
BrCBr,Potency,[1],inactive
CC[C@H](C)[C@H]1O[C@]2(C=C[C@@H]1C)C[C@@H]1C[C@@H](C/C=C(\C)[C@@H](O[C@H]3C[C@H](OC)[C@@H](O[C@H]4C[C@H](OC)[C@@H](O)[C@H](C)O4)[C@H](C)O3)[C@@H](C)/C=C/C=C3\CO[C@@H]4[C@H](O)C(C)=C[C@@H](C(=O)O1)[C@]34O)O2,Potency,[2],32.2 µM (active)
same,Potency,[1],16.1 µM (active)
CCOP(=S)(OCC)SCS(=O)(=O)C(C)(C)C,Potency,[2],inactive
same,Potency,[1],inactive
CCCCCCCCCCCCCCCC[N+](C)(C)C,Potency,[1],23.5 µM (active) and 61.1 µM (active) and 18.8 µM (active)
O=[N+]([O-])c1cc(Cl)ccc1Cl,Potency,[2],inactive
same,Potency,[1],inactive
Clc1ccc(CO/N=C(\Cn2ccnc2)c2ccc(Cl)cc2Cl)c(Cl)c1,Potency,[1],26.6 µM (active)
CC1(c2ccc(Oc3ccccc3)cc2)OC(=O)N(Nc2ccccc2)C1=O (stereo not given),Potency,[2],27.5 µM (active)
same,Potency,[1],27.5 µM (active)
CC(C)CCCCCCCOP(=O)(Oc1ccccc1)Oc1ccccc1,Potency,[1],inactive
